Holding throughout (assay): NCI-60 one-dose screen, 48 h (100 = growth as untreated, 0 = no growth, -100 = all killed)
Holding throughout (settings): 10 µM unless noted

Assay [1] concerns HCT-15 colon.
For assay [2], the system named is HT29 colon.
Assay [3] deals with SNB-75 CNS.
In assay [4] the test system is SNB-19 CNS.
Assay [5] deals with U251 CNS.
In assay [6] the test system is PC-3 prostate.
In assay [7] the test system is SK-MEL-5 melanoma.
Assay [8] deals with UACC-62 melanoma.
Assay [9] relates to LOX IMVI melanoma.
For assay [10], the system named is SK-MEL-28 melanoma.
The test system of assay [11] is SK-MEL-2 melanoma.
The subject of assay [12] is EKVX NSCLC.
Assay [13] concerns SN12C renal.
The test system of assay [14] is UO-31 renal.
The test system of assay [15] is TK-10 renal.
Assay [16] deals with ACHN renal.
Assay [17] relates to CAKI-1 renal.
For assay [18], the system named is CCRF-CEM leukemia.
In assay [19] the test system is MOLT-4 leukemia.
Assay [20] concerns A498 renal.

This is part of a sample that, as a whole, favours compounds with a hit. Of some 83,000 tested, about 20% had one in any assay.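 Method: cells in 96-well plates; compound added at one concentration; 48 h incubation; percent growth measured; values under 10 scored active.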 A number with no mark means an inactive call. Activity calls are given as the source filed them.

In the case of `CCOC(=O)N1CCN(CCCCl)CC1`, the growth in assay [1] is 105%; in assay [2] it was 107%; in assay [3], 102%; in [4], 97.6%; in assay [5], 95.6%; in assay [6] it was 102%. Further, the growth in assay [7] was 101%; in assay [8] it was 93.5%; in assay [9], 99.5%; in assay [10] it was 106%; in [11], 103%; in assay [12], 98.2%. Also, the growth in assay [13] was 99%; in assay [14], 89.5%; in assay [15] it was 92.1%; in assay [16], 97.4%; in assay [17], 101%; in assay [18], 110%. Further, in assay [19], the growth was 98.7%.

Take `Nc1c(C(=O)Nc2cccc3ccncc23)sc2nc3c(cc12)C(=O)CCC3`: the growth was 35.1% in assay [1]; 18.2% in [2]; 9.48% (active) in [3]; 32.9% in assay [4]; 48.3% in assay [5]; 52.9% in [6]. The growth in assay [7] is 3.47% (active); in assay [8] it was 28.9%; in assay [9], 46.2%; in [10], 55.8%; in assay [11] it was 25.1%; in assay [12] it was 62.1%. Also, the growth is 54.5% in [13]; 57.7% in assay [14]; 68.2% in assay [15]; 51.2% in assay [16]; 37.7% in [17]; 21.5% in assay [18].

As to `COc1ccc(/C(=C\c2ccccc2)C(=O)O)cc1OC`, the growth in assay [1] is 102%; in [2], 103%; in [3], 81.6%; in assay [4], 95.7%; in assay [5], 99.6%; in assay [6] it was 96.9%. In addition, the growth was 93% in [7]; 93% in assay [8]; 95.3% in assay [9]; 106% in assay [10]; 98.3% in assay [11]; 101% in [12]. Moreover, the growth in assay [13] was 98.4%; in assay [14], 88.9%; in [15], 104%; in assay [16] it was 94.8%; in assay [17] it was 97.4%; in assay [18], 117%. Besides, the growth in assay [19] is 108%.

For `CC(C)(C#N)N1CCN(c2ccccc2Cl)CC1`, the growth in [1] was 103%; in [2] it was 96.4%; in [3] it was 102%; in assay [4], 118%; in assay [5], 102%; in [6], 102%. The growth was 114% in assay [7]; 112% in assay [8]; 87.3% in [9]; 112% in assay [10]; 103% in assay [11]; 97.2% in assay [12]. The growth in assay [13] was 108%; in [14], 81.8%; in [15], 104%; in [16], 109%; in [17], 94.5%; in assay [18] it was 100%. For the same compound, in assay [19], the growth was 97.8%.

For `COc1cc(/C=C/C(=O)c2c(C)oc3nc[nH]c(=O)c23)ccc1O`, the growth was 98.1% in [1]; 108% in assay [2]; 84.4% in assay [3]; 97.3% in assay [4]; 103% in [5]; 103% in [6]. Also, the growth in [7] was 101%; in [8], 96.5%; in assay [9], 97.7%; in assay [10] it was 101%; in [11] it was 109%; in assay [12], 97.9%. Also, the growth in [13] was 97.2%; in assay [14] it was 84.3%; in assay [15], 135%; in [16], 101%; in assay [17] it was 87.1%; in assay [20] it was 94.8%. The growth in [19] is 104%.

As to `COc1cc2nc(-c3ccc(C(F)(F)F)cc3)cc(OCCCN3CCC(O)CC3)c2cc1OC`, the growth was 9.78% (active) in assay [1]; 9.01% (active) in assay [2]; -7.26% (active) in assay [3]; 62% in assay [4]; 46.3% in assay [5]; 40.6% in [6]. Moreover, the growth in [7] is -56.3% (active); in assay [8], -31.3% (active); in assay [9], -74.4% (active); in [10] it was 62.7%; in assay [11], 47.6%; in assay [12], 59.8%. Besides, the growth in [13] is 37.4%; in assay [14], 24.2%; in assay [15], 85.7%; in [16] it was 31.2%; in assay [17] it was -6.95% (active); in assay [18], 34.2%. Also, the growth in [19] was 35.3%.

As for `Cc1nn(-c2ccccc2)c(N2CCOCC2)c1/C=N/N=c1\sc2ccccc2n1C`, the growth in [1] is 39.1%; in [2] it was 66.5%; in assay [3] it was 99.2%; in [4], 87.3%; in [5] it was 55.2%; in assay [6], 49%. Moreover, the growth is 38.5% in [7]; 71.1% in assay [8]; 57.9% in assay [9]; 75.9% in assay [10]; 105% in [11]; 82.2% in assay [12]. The growth is 81.7% in assay [13]; 65.2% in assay [14]; 129% in assay [15]; 82.4% in assay [16]; 67.3% in [17]; 67.3% in [18]. In addition, in [19], the growth is 58.6%.

As to `C=C(C)[C@@H]1CC[C@]2(C(=O)NCC(=O)OC)CC[C@]3(C)[C@H](CC[C@@H]4[C@@]5(C)Cc6c([nH]c7ccccc67)C(C)(C)[C@@H]5CC[C@]43C)[C@@H]12`, the growth is 81.9% in [1]; 60.8% in assay [2]; 114% in assay [3]; 82.5% in assay [4]; 58.9% in [5]; 49.1% in [6]. Besides, the growth in assay [7] was 81.7%; in [8], 76.6%; in assay [9] it was 70.7%; in assay [10] it was 95%; in assay [11], 78.2%; in assay [12] it was 71.5%. In addition, the growth in assay [13] is 70.9%; in assay [14], 65.1%; in assay [15], 89.3%; in [16], 60.5%; in assay [17], 58.6%; in assay [18], 57.2%. Moreover, the growth in assay [19] was 40.9%.

(Values after PubChem BioAssay (NCI).)
